Among the data in PubChem BioAssay (NCATS) are viability and Potency values, retold here.

Assay [1] can be described thus: Quantitative High-Throughput drug screen in 47 multiple myeloma cell lines against the NCATS MIPE library collection: SKMM1_PLB cell viability assay (AID 1919863). Further: nearly all actives have a fitted effect of over 35% in size. The conditions noted are these: SKMM1 myeloma viability, CellTiter-Glo ATP, 48 h; viability: active compounds read low. Put shortly: (§1)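 500 cells/well; MIPE 4.0 drugs pin-transferred; 48 h, 37C, 5% CO2. CellTiter-Glo, 5 min RT, luminescence. Controls: DMSO 100%, media 0%.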

Assay [2] can be described thus: Quantitative High-Throughput drug screen in 47 multiple myeloma cell lines against the NCATS MIPE library collection: U266_ATCC cell viability assay (AID 1919864). Further: nearly all actives have a fitted effect of over 35% in size. In short, it runs like this: as §1
A short description of assay [3]: Quantitative High-Throughput drug screen in 47 multiple myeloma cell lines against the NCATS MIPE library collection: XG1_PLB cell viability assay (AID 1919866). Further: nearly all actives have a fitted effect of over 35% in size. Put shortly: as §1
Assay [4] is described as follows: Quantitative High-Throughput drug screen in 47 multiple myeloma cell lines against the NCATS MIPE library collection: UTMC2_PLB cell viability assay (AID 1919868). Further: nearly all actives have a fitted effect of over 55% in size. The settings on record: CellTiter-Glo ATP luminescence, 48 h; viability (% of DMSO control): at 45.8 µM (top of the series). In short, it runs like this: as §1
(In ATP-based viability assays light output follows the ATP content of the culture.)

A short description of assay [5]: Quantitative High-Throughput drug screen in 47 multiple myeloma cell lines against the NCATS MIPE library collection: PE2_PLB cell viability assay (AID 1919869). Further: nearly all actives have a fitted effect of over 35% in size. Put shortly:
as §1

Assay [6] is described as follows: Quantitative High-Throughput drug screen in 47 multiple myeloma cell lines against the NCATS MIPE library collection: PCM6_Riken cell viability assay (AID 1919870). Further: nearly all actives have a fitted effect of over 30% in size. Put shortly:
as §1

Assay [7] can be described thus: Quantitative High-Throughput drug screen in 47 multiple myeloma cell lines against the NCATS MIPE library collection: RPMI8226_ATCC cell viability assay (AID 1919871). Further: nearly all actives have a fitted effect of over 30% in size. Put shortly: as §1
Assay [8] is described as follows: Quantitative High-Throughput drug screen in 47 multiple myeloma cell lines against the NCATS MIPE library collection: XG6_PLB cell viability assay (AID 1919865). Further: nearly all actives have a fitted effect of over 40% in size. Put shortly:
as §1

Assay [9] can be described thus: Quantitative High-Throughput drug screen in 47 multiple myeloma cell lines against the NCATS MIPE library collection: OPM2_DSMZ cell viability assay (AID 1919872). Further: nearly all actives have a fitted effect of over 30% in size. Put shortly: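 Luminescent ATP measurement with CellTiter-Glo gives viability, scaled between DMSO-only wells (100%) and media-only wells (0%). Cells, 500 per well, faced library compounds for 48 hours at 37C.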

Assay [10] can be described thus: Quantitative High-Throughput drug screen in 47 multiple myeloma cell lines against the NCATS MIPE library collection: VP6_DJ cell viability assay (AID 1919867). Further: nearly all actives have a fitted effect of over 40% in size. Put shortly: as §1

Inconclusive results are not listed. Unmarked numbers belong to inactive results. Active and inactive are the calls of the source. The call rests on the fitted dose curve; in most records, active means well fitted cell-killing curve with a large enough effect; inconclusive means small, poorly fitted or top-dose-only effect, or effect the other way; inactive means no such curve, though single readings can be large or run the other way.
Potency means the concentration at half of the fitted maximal effect.

Consider `CC[C@H](C=C[C@@H](C)[C@H]1CC[C@H]2[C@@H]3CC=C4C[C@@H](O)CC[C@]4(C)[C@@H]3CC[C@]12C)C(C)C`, for which, in assay [1], the viability (usually a read-out of living cells in per cent, often relative to untreated cells) is 119%. Moreover, the Potency result in [2], in assay [4] and in [7] was “inactive” in each case. Also, the Potency in assay [3] was 1.02 µM (active); in assay [5], 0.0575 µM (active); in assay [6], 0.575 µM (active).

`CN1N=C(N)c2cn([C@@H]3O[C@H](COP(=O)(O)O)[C@@H](O)[C@@H]3O)c3ncnc1c23`: the Potency in assay [1] was 1.32 µM (active); in [2] it was 5.26 µM (active); in [4], 0.0235 µM (active); in [5], 0.059 µM (active); in assay [6], 1.05 µM (active).

Turning to `COc1ccc(CCN(C)CCCOc2ccc(S(=O)(=O)c3[nH]c4ccccc4c3C(C)C)cc2)cc1OC`, the viability in assay [1] was 110%. The Potency was 18.7 µM (active) in assay [2], 26.4 µM (active) in assay [8], 18.7 µM (active) in assay [5] and 18.7 µM (active) in assay [7]. In addition, the Potency result in [4] and in assay [9] was “inactive” in each case.

In the case of `CC1C(=O)OC2C(O)C34C5CC(C(C)(C)C)C36C(OC(=O)C6O)OC4(C(=O)O5)C12O` (centres undefined), the Potency in assay [1] was 11.8 µM (active). The Potency entry in assay [2], in assay [5], in assay [7] and in [9] was “inactive” throughout.

For the compound `N#Cc1ccc(Oc2ccc3c(c2)COB3O)cc1`, the viability in [1] is 113%. In addition, the Potency result in [2], in assay [7] and in assay [9] was “inactive” each time. Besides, in [8], the Potency is 16.6 µM (active).

For the compound `CO[C@H]1/C=C\O[C@@]2(C)Oc3c(C)c(O)c4c(O)c(c(C=NN5CCN(C6CCCC6)CC5)c(O)c4c3C2=O)NC(=O)C(C)=CC=C[C@H](C)[C@H](O)[C@@H](C)[C@@H](O)[C@@H](C)[C@H](OC(C)=O)[C@H]1C`, the Potency in [1] is 7.43 µM (active); in [2] it was 16.6 µM (active); in [8], 0.105 µM (active); in assay [4] it was 0.059 µM (active); in assay [5], 0.118 µM (active); in [7], 1.18 µM (active).

As to `CCN(CC)CCCCNc1nc2cc(Cl)c(Cl)cc2nc1-c1ccc(-c2cccs2)s1`, the Potency was 16.6 µM (active) in assay [1]; 23.5 µM (active) in [2]; 8.33 µM (active) in [3]; 8.33 µM (active) in [10]; 9.35 µM (active) in assay [4]; 10.5 µM (active) in [7].

As for `O=c1[nH]c(=O)n([C@H]2C[C@@H](O)[C@@H](CO)O2)cc1C(F)(F)F`, the Potency was 5.9 µM (active) in assay [1], 1.87 µM (active) in assay [8], 10.5 µM (active) in [5] and 3.72 µM (active) in assay [7]. Further, in [2], the Potency entry was “inactive”.

As for `CCCCC(F)(F)[C@@]1(O)CC[C@H]2[C@H](CC(=O)[C@@H]2CCCCCCC(=O)O)O1`, in assay [1], the viability is 97.7%. The Potency entry in [2], in assay [3], in assay [5], in assay [6] and in [9] was “inactive” throughout.

For `OC(c1cc(C(F)(F)F)nc2c(C(F)(F)F)cccc12)C1CCCCN1` (centres undefined), the Potency was 23.5 µM (active) in assay [1]; 26.4 µM (active) in [2]; 14.8 µM (active) in assay [3]; 14.8 µM (active) in assay [10]; 20.9 µM (active) in [4]; 23.5 µM (active) in assay [5]. For the same compound, the figures for the Potency in [6] and in assay [9] were 13.2 µM (active) and 23.5 µM (active), respectively.

Regarding `Cc1ccccc1C(=O)c1ccc(Nc2ccc(Br)cc2N)cc1Cl`, the Potency is 16.6 µM (active) in assay [1]; 11.8 µM (active) in assay [2]; 18.7 µM (active) in [8]; 16.6 µM (active) in assay [10]; 18.7 µM (active) in [5]; 23.5 µM (active) in [9].

Take `COc1ccnc(CS(=O)c2nc3ccc(OC(F)F)cc3[nH]2)c1OC` (centres undefined): the viability in assay [1] is 150%. Further, the Potency entry in assay [2], in [5] and in assay [7] was “inactive” in each case. In addition, the Potency in [8] is 20.9 µM (active).

Consider `O=C(CO)N1CCC(c2[nH]nc(-c3ccc(Cl)cc3)c2-c2ccncn2)CC1`, for which the Potency is 0.59 µM (active) in assay [1] and 1.05 µM (active) in [10]. Further, the Potency result in assay [2], in [3] and in [7] was “inactive” each time.

In the case of `O=C(c1ccc(F)c(F)c1Nc1ccc(I)cc1F)N1CC(O)([C@H]2CCCCN2)C1`, the Potency is 16.6 µM (active) in [1]; 23.5 µM (active) in assay [2]; 18.7 µM (active) in assay [8]; 7.43 µM (active) in [5]; 16.6 µM (active) in assay [6]; 20.9 µM (active) in assay [7]. The Potency in assay [9] is 13.2 µM (active).

As for `C[C@]12CCC3=C4CCC(=O)C=C4CC[C@@H]3[C@H]1CC[C@@]2(O)CC#N`, the viability in assay [1] is 162%. For the same compound, the Potency entry in assay [2], in [3], in [5], in [7] and in assay [9] was “inactive” in each case.

Take `Cc1c(C(=O)Nc2ccc(N3C[C@@H](C)O[C@@H](C)C3)nc2)cccc1-c1ccc(OC(F)(F)F)cc1`: the Potency in assay [1] was 26.4 µM (active); in [2], 5.9 µM (active); in assay [7], 16.6 µM (active); in [9], 23.5 µM (active). Moreover, the Potency result in assay [5] and in assay [6] was “inactive” each time.

Turning to `CC1=C[C@@H]2[C@@H]([C@@H](O)C[C@@]3(C)[C@H]2C[C@@H](C)[C@]3(O)C(=O)CO)[C@@]2(C)Cc3cnn(-c4ccccc4)c3C=C12`, the Potency in [1] was 18.7 µM (active); in assay [2] it was 20.9 µM (active); in assay [8] it was 20.9 µM (active); in [5], 23.5 µM (active); in assay [7], 0.0264 µM (active); in [9] it was 20.9 µM (active).

With `CCC(=O)N1CCN(c2ccc(-n3c(=O)ccc4cnc5ccc(-c6cnc7ccccc7c6)cc5c43)cc2C(F)(F)F)CC1`, the Potency is 0.0148 µM (active) in assay [1], 0.0418 µM (active) in [2], 0.0469 µM (active) in assay [4] and 0.0264 µM (active) in assay [9].

Turning to `COc1nccc(-c2c(-c3ccc(F)cc3)ncn2C2CCC(O)CC2)n1` (centres undefined), the Potency is 0.0296 µM (active) in assay [1], 2.96 µM (active) in assay [2], 18.7 µM (active) in assay [5] and 1.18 µM (active) in assay [7].

`CC(=O)OCC(=O)[C@@]1(O)CC[C@H]2[C@@H]3CCC4=CC(=O)C=C[C@]4(C)[C@@H]3[C@@H](O)C[C@@]21C`: the Potency in assay [1] was 0.0074 µM (active). Besides, the Potency entry in assay [2], in assay [3], in assay [5] and in assay [9] was “inactive” in each case.
